Pf growth 96h: P. falciparum growth inhibition at 96 hour, primary screen for plastid delayed-death inhibitors; P. falciparum luciferase reporter growth, 96 h; 320,000 tested, 6.9% active; Potency, µM (highest dose often 28.7 µM), for the others: at the highest dose activity change, negative = inhibition, actives largely listed as inhibitors; also: potency is read from the fitted curve at half-maximal effect; % is scaled to controls: 0 for no effect and ±100 for the full control effect
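Cell-based qHTS: luciferase-tagged P. falciparum in erythrocytes (2% hematocrit, 0.05% parasitemia final) incubated with compounds for 96 hours, 37 C, 5% CO2; luciferase detection reagent then added and luminescence measured.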
Pf growth 48h: P. falciparum growth inhibition at 48 hours (one generation) | AID 504832 | Potency, µM (series often up to 28.7 µM), without a hit: top-dose activity change, negative = inhibition, actives largely listed as inhibitors | 310,000 tested, 5.9% active | P. falciparum luciferase growth in erythrocytes, 48 h; also: potency is read from the fitted curve at half-maximal effect; % is scaled to controls: 0 for no effect and ±100 for the full control effect
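Luciferase-expressing parasites in RBCs, 2% Hct / 0.1% parasitemia final; RPMI 1640 + 0.5% Albumax; 37 C, 5% CO2, one generation; luminescence read-out, lower signal = inhibition.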
SARS PLpro yeast: inhibitors of SARS-CoV papain-like protease in yeast | AID 485353 | S. cerevisiae expressing SARS-CoV PLpro, growth rescue | Potency, µM (top dose mostly 32.9 µM), for the others: top-dose activity, positive = growth rescue, most hits filed as activators | 330,000 tested, 0.19% active; calls by dose curve; also: potency is read from the fitted curve at half-maximal effect; 0% is about no effect; nearly all actives have a fitted effect of over 55% in size
HCMV antiviral: human cytomegalovirus inhibition. HFF cells, HCMV-luciferase reporter, 72 h; hits give low values. activity change, negative = inhibition, % at 57.5 µM. 410,000 tested, 4.5% active; in the data active = activity change below about -60%; inconclusive = no clear call, values can overlap the other calls; inactive = above about -39%; also: % is scaled to controls: 0 for no effect and ±100 for the full control effect
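Inhibition of viral replication was scored as loss of reporter luminescence in HFFs infected with HCMV-luciferase (MOI 1 PFU/cell) for 72 h; compounds tested at 2 doses, normalized to buffer and Salinomycin controls.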
Sm TGR inh: blocks Schistosoma mansoni thioredoxin glutathione reductase; Potency, µM (series often up to 114 µM), for inactives: top-dose activity change, negative = inhibition, usual class: inhibitors; 360,000 tested, 3% active; purified TGR, DTNB reduction, TNB absorbance 405 nm; also: potency is read from the fitted curve at half-maximal effect; % is scaled to controls: 0 for no effect and ±100 for the full control effect; nearly all actives have a fitted effect of over 60% in size
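TGR 20 nM + NADPH 100 uM (dispensed conc.), cpd preinc 15 min RT; start with NADPH (500 uM addition) then DTNB (15 mM addition). Kinetic TNB absorbance, 405 nm filter. Four-parameter Hill fit across titration.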
HCV inh: HCV inhibition; Huh7.5.1 HCVcc-Cre infection, luciferase reporter, 44 h; Potency, µM (series often up to 41.8 µM), inactives show top-dose activity change, negative = inhibition, usual class: inhibitors; 340,000 tested, 3.4% active; AID 651820; also: potency is read from the fitted curve at half-maximal effect; % is scaled to controls: 0 for no effect and ±100 for the full control effect
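Whole-lifecycle infectious HCVcc-Cre system; cells 1,000/well, compound then virus (~0.5 moi) added 4 h after plating, 44 h culture. Luciferase read 15 sec following 15 min substrate incubation, room temp.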
An asterisk follows results filed as active; i = inactive; ? = inconclusive; . = no result given; [ ] = remark or other dose. An excerpt weighted towards active compounds, which were near 15% of everything screened. Unless noted, calls follow the shape of the dose curve; as a rule, active = well fitted curve in the direction sought with a large enough effect; inconclusive = small, poorly fitted or top-dose-only effect, or another doubt; inactive = no such curve, though single readings can be large; an effect the other way counts as inactive or inconclusive.

SMILES	Pf growth 96h	Pf growth 48h	SARS PLpro yeast	HCMV antiviral	Sm TGR inh	HCV inh
C[C@@H]1CN([C@H](C)CO)S(=O)(=O)c2ccc(Br)cc2O[C@@H]1CN(C)C(=O)NC1CCCC1	.	.	.	10	.	.
COc1ccc(-c2n(-c3ccccn3)c3ccccc3[n+]2-c2ccccn2)cc1	4.1µM*	10µM*	-1%	?	2%	6%
Cc1ccc(S[C@@H](CCN2CC[C@H](NC(=O)OCc3ccccc3)CCC2=O)c2ccccc2)cc1	?	3%	10%	?	-20%	13µM*
CCOC(=O)NN1C(=O)c2ccccc2NC1c1ccccn1 (stereo unspecified)	10µM*	8%	1%	42	-3%	9%
Oc1cc(Cc2ccccc2)cnc1CN1CCCCC1	-25%	0.93µM*	-1%	-3	?	-3%
CCC1Sc2ccc(S(=O)(=O)CCC(=O)Nc3ccc(NC(C)=O)cc3)cc2NC1=O (stereo unspecified)	6.6µM*	29%	-1%	-16	-3%	12%
COc1ccc([N+](=O)[O-])cc1NC(=O)C(C)N(C)Cc1cccc(OC)c1OC (stereo unspecified)	?	-18%	13%	-33	0%	35µM*
COc1cc(Cl)c(C)cc1NC(=O)Cn1c2ncccc2c(=O)n1-c1ccccc1	.	.	.	9	-1%	.
CC(C)N1C(=O)/C(=C\c2nc3ccccc3c(=O)n2-c2ccccc2)c2ccccc21	-14%	?	5%	-95*	-5%	?
O=C1C=C2C=CC3C[C@@]2(O1)C1CCCCN31 (stereo partly specified)	2.7µM*	12µM*	.	.	.	.
C[C@@H]1NS(=O)(=O)[C@H]2C[C@@H]3C=C[C@]2(O3)[C@H]1OC(=O)c1ccccc1Br	-9%	?	-2%	14	-18%	0%
COCCCN(C(=O)c1ccccc1F)c1nc(-c2ccc(OC)cc2)cs1	-8%	?	-1%	9	-1%	10µM*
CO/N=C(/CS(=O)(=O)c1ccc(C)cc1)c1ccc(OC)cc1	?	.	-15%	88	40µM*	-12%
CCC(Sc1nc2ncccc2[nH]1)C(=O)NCCc1ccccc1 (stereo unspecified)	-3%	30%	4%	-61*	-5%	-6%
Cc1nc2ccccc2cc1OCc1ccccc1	76%	48%	-2%	-93*	10%	10µM*
OCCCCNCc1ccc(OCc2ccc(Cl)cc2Cl)cc1	15µM*	13µM*	-12%	-15	6%	6.3µM*
O=C(CCn1cccc1)NCc1ccc2c(c1)OCO2	28%	-7%	?	14	-9%	17%
COc1ccc(N2CCN(CC(=O)c3ccccc3)CC2)cc1	-16%	-7%	-2%	.	13µM*	5%
CN(C)S(=O)(=O)c1ccc(Cl)c(NC(=O)COc2ccccc2[N+](=O)[O-])c1	5%	-1%	-23%	-23	1%	-12%
Cc1ccccc1NC(=O)c1sc2nc(-c3ccncc3)ccc2c1N	.	.	.	?	6%	.
CC1CCN(c2c(NCc3ccc(C(=O)N4CCc5ccccc54)cc3)c(=O)c2=O)CC1	-105%	.	-3%	-84*	-5%	4%
COc1ccc(C(=O)Nc2ccccc2C(=O)NCc2ccco2)cc1OC	?	.	0%	22	19%[11.4 µM]	?
CN(CC1CCCCC1)[C@H]1CC[C@@]23CCCN2C(=O)CCC[C@H]3[C@H]1Cc1ccccc1	.	.	.	-20	.	.
Cc1nc(N2CCCCCC2)c2ccccc2n1	?	-21%	?	?	-4%	10µM*
COC(=O)c1onc(-c2c(Cl)cccc2Cl)c1C(=O)OC	32%	?	1%	6	5%	11%
SMILES	Pf growth 96h	Pf growth 48h	SARS PLpro yeast	HCMV antiviral	Sm TGR inh	HCV inh
O=C(COc1cccc(C(F)(F)F)c1)Nc1ccc(S(=O)(=O)N2CCCC2)cc1	20%	?	7%	18	1%	11µM*
COc1cccc(-c2nc3c(C#N)c[nH]n3c2NC2CCCC2)c1OC	.	.	.	7	-2%	.
Cc1ccc(/C=C/C(=O)Nc2ncc(C)s2)o1	141%	95%	-23%	40	25µM*	-7%
CCNC(=O)NC(=O)C(C)OC(=O)c1c(C)nn(Cc2ccccc2Cl)c1Cl (stereo unspecified)	12µM*	?	17%	?	1%	?
CS(=O)(=O)n1nc(OC(=O)c2cc(Br)ccc2Cl)cc1N	-33%[5.75 µM]	-8%	-1%	19	5µM*	3%
CCC(C(=O)NC1CCCC1)N(C(=O)Cn1nnc(-c2ccc(C)o2)n1)C(C)(C)C (stereo unspecified)	2.3µM*	?	5%	-13	-36%	5%
OCCNCc1ccc(OCc2ccc(Cl)cc2Cl)cc1	26%	?	-2%	?	.	?
CCc1ccc2nc(N3CCC(C(=O)NCCC(C)C)CC3)sc2c1	.	.	.	82	-4%	.
C[C@H]1Cn2cnc(C(=O)N(C)Cc3ccccc3)c2C(=O)N1	.	.	.	-8	.	.
CCCC1=C/C(=C/c2ccc(-c3ccccc3OC)o2)C(=O)O1	?	?	-42%	-33	22µM*	14%
COc1cc(-c2noc(C)c2C#Cc2ccc(N)cc2)cc(OC)c1OC	?	0%	-3%	-19	-15%	2.2µM*
CC(C)CNC(=O)c1csc(C(O)C(C)C)n1 (stereo unspecified)	.	.	.	-3	.	.
O=[N+]([O-])c1ccc(C(O)C[n+]2ccccc2)cc1 (stereo unspecified)	7.4µM*	-18%	-2%	.	-2%	12%
O=C(COC(=O)c1ccccc1S(=O)(=O)N1CCCCC1)NCC(F)(F)F	13µM*	-12%	8%	19	-16%	-3%
COc1ccc(C(=O)N2CCN(Cc3ccccc3C(F)(F)F)CC2)cc1	-13%	57%	-2%	10	-1%	4%
Fc1ccc(-c2nc3nc4ccccc4nc3n2Cc2ccco2)cc1	102%	-6%	-7%	68	20µM*	18%
CCOc1ccc(-n2cc(-c3ccccc3)c3c(NCCc4ccccc4)ncnc32)cc1	.	.	.	-10	4%	.
CCOC(=O)Cn1nc(C)c(NC(=O)COc2ccc(Cl)cc2C)c1C	.	.	.	-38	0%	.
CCNC(=S)N/N=C/c1cccc(OCc2c(F)cccc2Cl)c1	?	?	6%	?	-9%	?
COc1ccc2c(c1)cc1c(=O)n(CC(=O)NCCCN3CCOCC3)nc(C)n12	70%	19%	-1%	8	-11%	1%
C[C@@H](CSc1ccccc1)CN1CC[C@H](NC(=O)OCc2ccccc2)CCC1=O	?	-8%	-9%	-78*	7%	11µM*
CCCCCc1ccc(OCCCC[n+]2cccc(C)c2)c(CCCCC)c1	-19%	-9%	0%	-102*	2%	?
